Screen size: about 38,000 compounds; about 1,200 (3.2%) showed an effect of 50% or more. The median lay at about -58%. For the sample, strong results were picked, then their nearest neighbours and some compounds at random.

This assay concerns Plasmodium falciparum. Kind of assay: Calibr Malaria Delayed Death Assay SOP. The class given is functional, organism-based. The settings on record: concentration 4.99e-06 (unit not given; other assays of the set use mol/L). The arrangement: scale not given: in the data most compounds retested in dose-response had high values.
With `Cc1cccc(COC2COC3(CCN(Cc4ccoc4)CC3)C2)n1` (configuration not stated), the “Percent Effect” value is -18.84%.
As for `CNS(=O)(=O)c1cccc(C(C)NCc2ccc(F)c(F)c2)c1` (configuration not stated), the “Percent Effect” value is 8.659%.
For the compound `CCOC(C)c1nccn1CCC(=O)Nc1cc(C)on1` (configuration not stated), the “Percent Effect” value is on record as -31.31%.
Take `CCOCc1nc2c(c(N3CCN4CCCC4C3)n1)CCNCC2` (configuration not stated): the “Percent Effect” value is reported as -33.92%.
With `CS(=O)(=O)CCCNCc1c(Cl)cccc1N1CCCC1`, the “Percent Effect” value is 71.32%.
Take `Cl.Cl.c1csc(N2[C@H](Cn3cncn3)C[C@@H]3CNCC[C@@H]32)n1`: the “Percent Effect” value stood at -62.09%.
As for `CN(CCCC1CCCO1)C(=O)c1cccc(C#N)c1` (configuration not stated), the “Percent Effect” value is reported as -170.6%.
In the case of `COCCN1C[C@@H]2[C@@H](OC)CCN(Cc3ccncc3)[C@@H]2C1.O=C(O)C(F)(F)F.O=C(O)C(F)(F)F.O=C(O)C(F)(F)F`, the “Percent Effect” value is on record as 24.39%.
As for `O=C(Nc1ccncc1)NC1CCN(c2ccccc2OC(F)F)C1` (configuration not stated), the “Percent Effect” value is recorded as 64.77%.
`O=C(Nc1cccnc1)C1Cc2nc(-c3ccsc3)sc2N1CC1CC1.O=C(O)C(F)(F)F` (configuration not stated): the “Percent Effect” value is reported as -160.3%.
For `CCOC1CCN(C(=O)c2ccc(-n3ncc(C#N)c3N)cc2)CC1`, the “Percent Effect” value is -36.9%.
As for `Cc1noc(Cl)c1CCC(=O)N1CCN(CC(C)(C)O)CC1`, the figure is -36.25%.
As to `CC(C)(C)c1cnc(CN2CCC(CO)CC2)o1`, the “Percent Effect” value was -57.31%.
On to `NC(=O)N1CCCC(C(=O)NCc2ccccc2OC(F)(F)F)C1` (configuration not stated), for which the “Percent Effect” value was -135.5%.
Regarding `COc1ccc(CN2CCCC2)cc1Oc1ccc2c(c1)CC(CN)O2` (configuration not stated), the “Percent Effect” value worked out at 87.78%.
For `CS(=O)(=O)CCN1CCC(Nc2c(Cl)cccc2C#N)CC1`, the “Percent Effect” value was -32.59%.
On to `CN(C)S(=O)(=O)N1CC[C@]2(O)CCN(CCCc3cccnc3)C[C@@H]2C1`, for which the “Percent Effect” value was -68.67%.
Regarding `Cc1cc(C)cc(OCCN(C)C(=O)NC(C)c2nncn2C)c1` (configuration not stated), the “Percent Effect” value was -106.2%.
As for `CC(C)CC(NCc1cccs1)c1ccccn1` (configuration not stated), the figure is -24.93%; as for `CN1CCN(c2ccc(F)cc2C(N)=O)CC1`, -109.6%.
With `CC1(C)CCN1C(=O)c1cc(F)cc2[nH]cnc12` the figure was -143.1%.
As for `O=C(Cc1ccccc1)N1CCC2(CC1)COCCN2CC1CC1.O=C(O)C(F)(F)F`, the figure is -81.37%; as for `O=C(NCc1ccco1)[C@@H]1CC[C@@H]2[C@@H](CCN2Cc2ccc(F)cc2)O1.O=C(O)C(F)(F)F`, 66.38%.
Take `O=C(NCC(O)c1ccc(Cl)c(F)c1)NC1CC=CC1` (configuration not stated): the “Percent Effect” value was -17.82%.
As for `CC(C)c1nccc(-c2nccn2CCS(C)(=O)=O)n1`, the “Percent Effect” value is -2.25%.
As for `Cc1cccc(C(=O)N2CC[C@@H]3CN(c4ncccn4)CCO[C@@H]3C2)c1`, the “Percent Effect” value is given as 3.612%.
In the case of `Cc1cc(C)n(-c2cccc(C(=O)Nc3n[nH]c(C4CCCO4)n3)c2)n1` (configuration not stated), the “Percent Effect” value is listed as -55.68%.
For the compound `O=C(CCn1cncn1)NC1CCc2nccn2C1` (configuration not stated), the “Percent Effect” value is reported as -109.9%.
For `Cc1nn(C)c2nc(N3CCNC(=O)C3Cc3ccccc3)sc12` (configuration not stated), the “Percent Effect” value is reported as -89.32%.
Turning to `CC(C)CN1CCCC1c1ccc(C(=O)Nc2cn(C)nn2)s1` (configuration not stated), the “Percent Effect” value was 51.14%.
`CN(Cc1ccco1)[C@@H]1CN(Cc2cccs2)C[C@@H]2CCCO[C@@H]21.O=C(O)C(F)(F)F.O=C(O)C(F)(F)F`: the “Percent Effect” value is given as 64.28%.
For `Cc1ccc(N2CCC(N3C[C@@H](CN(C)C)[C@@H](CO)C3)CC2)cc1`, the “Percent Effect” value is 0.06165%.
Take `Cc1ccc(C(CNCC2CC2)N2CCOCC2)s1` (configuration not stated): the “Percent Effect” value was 23.83%.
Turning to `Cc1cnc(CN(C)C2CCN(Cc3nc4c(F)cccc4[nH]3)C2)o1` (configuration not stated), the “Percent Effect” value is listed as -76.29%.
`Cc1nc(CN2CCCC(NCCOc3ccccc3)C2)no1` (configuration not stated): the “Percent Effect” value was -60.44%.
As for `O=C(c1c[nH]c2ncccc12)N(Cc1ccco1)C1CCCC1`, the figure is 86.68%; as for `COCCN1CC[C@@H](O)[C@@H]1Cc1ccccc1.O=C(O)C(F)(F)F`, -35.17%; as for `COCCn1cnc2ccc(NC(=O)CCCn3cccn3)cc2c1=O`, -21.82%.
For the compound `COc1ccc(C(N)=O)cc1NCc1ncc(-c2cccs2)o1`, the “Percent Effect” value is listed as -57.49%.
As for `CC(C)C1CCCN1C(=O)c1ccc(-n2ncc(C#N)c2N)cc1` (configuration not stated), the “Percent Effect” value is recorded as 71.17%.
Consider `Nc1nc(CC(=O)N2CCCC(CCc3cccc(F)c3)C2)cc(=O)[nH]1` (configuration not stated), for which the “Percent Effect” value is -43.06%.
Turning to `Cc1c(CNC2CCN(c3ccccc3OC(F)F)C2)cnn1C` (configuration not stated), the “Percent Effect” value came to 69.48%.
With `O=C(NCCCn1ccnc1)c1cccnc1OCC(F)(F)F` the figure was -158.9%; with `CCn1cc(-c2cc(C(F)(F)F)nc(NC3CCCC3)n2)c(C)n1`, -77.03%.
Consider `CN1CCN(C(CNC(=O)c2ccc(Cl)cc2F)c2cccs2)CC1` (configuration not stated), for which the “Percent Effect” value amounted to 51.8%.
As for `CCn1nc(C)c2nc(C)nc(NC3CCCC3)c21`, the figure is -48.65%; as for `COc1ccc(F)c(CN2CCCC3(CCN(C(=O)CSC)C3)C2)c1` (configuration not stated), -70.9%.
As to `O=C(NC1CCCN(CCCc2ccccc2)C1)C1=CCCCC1` (configuration not stated), the “Percent Effect” value is listed as -1.379%.
For `COc1cccc([C@@H]2CCN(Cc3[nH]nc(C)c3Cl)C[C@H]2O)c1`, the “Percent Effect” value was -13.94%.
Regarding `CC(=O)NC1CCN(c2nc(N)nc3c2CCCC3)C1` (configuration not stated), the “Percent Effect” value is -119.8%.
`CCC[C@@H]1CN(C(=O)c2cc3ccccc3cc2O)C[C@H]1N(C)C`: the “Percent Effect” value is 51.44%.
With `O=C1CC(NCc2cccc(O)c2)CN1CCc1cccc(Cl)c1` (configuration not stated) the figure was -115.5%; with `O=C(NCCN1CCC(c2cccs2)CC1)Nc1cccs1`, 62.79%.
As to `NC(=O)Cn1ccnc1C1CCCN(Cc2ccccc2OC(F)F)C1` (configuration not stated), the “Percent Effect” value is reported as -1.798%.
Consider `Cc1nc(CO[C@@H]2CC[C@H]3[C@H]2OCCN3Cc2cccnc2)cs1.O=C(O)C(F)(F)F.O=C(O)C(F)(F)F.O=C(O)C(F)(F)F`, for which the “Percent Effect” value is listed as -25.46%.
With `COCCCC1CCN([C@@H]2c3ccccc3C3(CCNCC3)[C@H]2O)CC1` the figure was 36.42%; with `c1cnn(C2CN(c3nc(-c4ccncc4)nc4c3CCC4)C2)c1`, -81.86%; with `COC(=O)NCC(=O)N1CCCC1c1nc(-c2ccccc2F)c[nH]1` (configuration not stated), -22.14%.
Regarding `CC(NCc1ccccn1)c1cc2c(cc1Br)OCCO2` (configuration not stated), the “Percent Effect” value was found to be 22.3%.
Consider `COc1cc(F)ccc1-c1cc(CO)ccn1`, for which the “Percent Effect” value is recorded as -93.03%.
On to `O=C(NCc1ccccc1CN1CCOCC1)c1ccc(Br)cc1F`, for which the “Percent Effect” value is -44.16%.
As to `CCn1cc(C(=O)NCc2cccnc2N(C)Cc2ccccc2)cn1`, the “Percent Effect” value is recorded as -74.6%.
Turning to `Cc1cc(NC(=O)N2CCCC2C(=O)NC2CC2)c2ncccc2c1` (configuration not stated), the “Percent Effect” value is -118%.
As for `O=C(NCc1ccco1)[C@H]1CC[C@@H]2[C@@H](CCN2c2ncccn2)O1.O=C(O)C(F)(F)F`, the figure is -5.9%; as for `Cc1cc(CN2CCN(C(=O)C(C(C)C)n3cncn3)CC2)on1` (configuration not stated), -30.78%; as for `Cc1nc(NCc2ccc(C)o2)cc(C2CCNCC2)n1`, -133.8%.
Regarding `CCOc1ccc(C(=O)n2cccn2)cc1`, the “Percent Effect” value is recorded as -77.79%.
`O=C1c2cnc(N3CCCCC3)nc2CN1c1ccc2c(c1)OCO2`: the “Percent Effect” value is -196%.
In the case of `CCS(=O)(=O)N1CCc2ccc(NC(=O)Nc3cccc(C)c3)cc21`, the “Percent Effect” value is recorded as -42.73%.
For `CCN(CC1CN(Cc2ncc[nH]2)CCO1)c1cccnn1` (configuration not stated), the “Percent Effect” value is recorded as -7.517%.
Take `COCCN(CC1CCCN(C2Cc3ccccc3C2)C1)C(=O)CSC` (configuration not stated): the “Percent Effect” value was -1.59%.
Take `Cc1nnc(CN2CCN(Cc3nccn3C)CC2)n1C`: the “Percent Effect” value is -20.51%.

The values above are taken from ChEMBL document CHEMBL3988442, “University of Dundee, Small-Polar-MMV Screening Library” (2021).
